From PubChem BioAssay (NCATS)
Inconclusive results are not listed. Values without a mark were called inactive. Calls come from the whole dose curve; as a rule, active = well fitted inhibition curve with a large enough effect; inconclusive = small, poorly fitted or top-dose-only effect; inactive = flat fitted curve, though single readings scatter.

What follows are compounds tested on KB-3-1 (assay: Cytotoxic Profiling of Annotated Libraries Using Quantitative High-Throughput Screening (AID 1296008; note: nearly all actives have a fitted effect of over 60% in size)). Conditions: Five cell lines viability, CellTiter-Glo ATP luminescence, 48-72 h; max response: hits give low values.
Method in brief: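 Cytotoxicity was measured as CellTiter-Glo ATP luminescence, read after 10 min at room temperature. Compound treatment of the cells lasted 48 or 72 hr at 37 degrees Celsius in a qHTS format.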
% is set by controls: 0 for no effect and ±100 for the full control effect.

| Compound | max response [%] |
| --- | --- |
| O=S(O)CNc1ccc(S(=O)(=O)c2ccc(NCS(=O)O)cc2)cc1 | -17.8 |
| Cc1ccc(/C(=C\CN2CCCC2)c2cccc(/C=C/C(=O)O)n2)cc1 | -13.8 |
| CCOC(=O)c1csc(Nc2ccc(Cl)cc2)n1 | -19 |
| CCC(c1ccccc1)c1noc(CCN(CC)CC)n1 (stereo not given) | -6.24 |
| O=C1O[C@@H]2[C@@H](O)[C@H](O)O[C@@H]2[C@H]1O | -9.13 |
| Cc1c(N)nc(C(CC(N)=O)NCC(N)C(N)=O)nc1C(=O)NC(C(=O)NC(C)C(O)C(C)C(=O)NC(C(=O)NCCc1nc(-c2nc(C(=O)NCCCN[C@@H](C)c3ccccc3)cs2)cs1)C(C)O)C(O[C@@H]1O[C@@H](CO)[C@@H](O)[C@H](O)[C@@H]1O[C@H]1O[C@H](CO)[C@@H](O)[C@H](OC(N)=O)[C@@H]1O)c1cnc[nH]1 (stereo not given in full) | -0.767 |
| CC(C)NC(=O)N1CC[C@H](N=C2Nc3cc(F)ccc3N(CC(F)F)c3ccc(Cl)cc32)C1 | -1.78 |
| CCC(CN)CC(C)CCNCC(O)CNCC(C)CC(CC)CN (stereo not given) | -5.63 |
| CCC(C)C(C(=O)OCC[N+](C)(CC)CC)c1ccccc1 (stereo not given) | -5.4 |
| CC(CCC1(O)OC2CC3C4CC=C5CC(O[C@@H]6O[C@H](CO)[C@@H](O[C@@H]7O[C@@H](C)[C@H](O)[C@@H](O)[C@H]7O)[C@H](O)[C@H]6O[C@@H]6O[C@@H](C)[C@H](O)[C@@H](O)[C@H]6O)CCC5(C)C4CCC3(C)C2C1C)CO[C@@H]1O[C@H](CO)[C@@H](O)[C@H](O)[C@H]1O (stereo not given in full) | 6.64 |
